Test results published in PubChem BioAssay (NCI).
The panel holds about 79,000 compounds, 15% with a hit somewhere; the sample as a whole holds those more often. Values without a mark were called inactive. Active and inactive are the calls of the source. Rule as the data show it: active = growth inhibition above about 70%; inactive = the rest.

How the values were obtained:
[1] = NCI Yeast Anticancer Drug Screen. Data for the rad50 strain (AID 155);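 also: 0% = growth of vehicle-only cultures of the same strain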; settings: S. cerevisiae rad50 strain growth inhibition, stronger effect = higher value
Method in brief: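 Vehicle-treated cultures provide the reference for the growth inhibition reported for compound-exposed, repair-deficient yeast.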

[2] = NCI Yeast Anticancer Drug Screen. Data for the mec2-1 strain (AID 157); settings: S. cerevisiae mec2-1 strain, stronger effect = higher value
Method in brief: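 Compounds were applied to mec2-1 yeast cells. Their growth was then compared with that of vehicle-treated cultures to give growth inhibition.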

[3] = NCI Yeast Anticancer Drug Screen. Data for the sgs1 mgt1 strain (AID 161);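 also: 0% = growth of cultures given vehicle only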; settings: S. cerevisiae sgs1 mgt1 strain, stronger effect = higher value
Method in brief: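 Yeast cells carrying a defined DNA-repair defect were exposed to test compounds. Growth inhibition was measured relative to vehicle-treated controls.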

[4] = NCI Yeast Anticancer Drug Screen. Data for the cln2 rad14 strain (AID 165);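 also: 0% = growth equal to vehicle treated cultures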; settings: S. cerevisiae cln2 rad14 strain, stronger effect = higher value
Method in brief: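 Strain: cln2 rad14 yeast, altered in cell cycle control and DNA damage repair. Read-out: growth inhibition vs vehicle.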

[5] = NCI Yeast Anticancer Drug Screen. Data for the bub3 strain (AID 167); settings: S. cerevisiae bub3 mutant strain, stronger effect = higher value
Method in brief: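 Mutant yeast screening strain plus compound; vehicle-treated cultures serve as the 0% inhibition reference.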

[6] = NCI Yeast Anticancer Drug Screen. Data for the mlh1 rad18 strain (AID 175); settings: S. cerevisiae mlh1 rad18 strain growth inhibition, stronger effect = higher value
Method in brief: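 A repair-deficient yeast strain is exposed to test compound, and growth is scored relative to vehicle-treated controls.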

[7] = at 5.0 µM (retest, dose inferred, filed as 0.5)
[8] = at 50.0 µM (retest, dose inferred, filed as 5.0)

Row | Structure (SMILES) | growth inhibition [1, 7] [%] | growth inhibition [1, 8] | growth inhibition ([1]; at 50.0 µM) | growth inhibition [2, 7] [%] | growth inhibition [2, 8] | growth inhibition ([2]; at 50.0 µM) | growth inhibition [3, 7] [%] | growth inhibition [3, 8] | growth inhibition ([3]; at 50.0 µM) | growth inhibition [4, 7] | growth inhibition [4, 8] | growth inhibition ([4]; at 50.0 µM) | growth inhibition [5, 7] [%] | growth inhibition [5, 8] | growth inhibition ([5]; at 50.0 µM) | growth inhibition [6, 7] [%] | growth inhibition [6, 8] | growth inhibition ([6]; at 50.0 µM)
1 | O=c1oc(-c2ccccc2)nc2ccccc12 | 4 | 41% | 76.5% (active) | 4 | 17% | 31.2% | 0 | 9% | 58.9% | 4% | 4% | 27.5% | 0 | 11% | 38.9% | -4 | 20% | 42.8%
2 | C=CCc1ccc(OC(=O)CCl)c(OC)c1 | 1 | 23% | 64.8% | 1 | 9% | 27.8% | -1 | 5% | 12.6% | 2% | 8% | 28.8% | -2 | 3% | 18.6% | 0 | 26% | 81.7% (active)
3 | Oc1c(Cl)cc(CN(Cc2cc(Cl)c(O)c(Cl)c2)C2CCCCC2)cc1Cl | 10 | 87% (active) | 97.8% (active) | 1 | 88% (active) | 98.9% (active) | 2 | 88% (active) | 97.6% (active) | -17% | 51% | 98.2% (active) | -9 | 88% (active) | 97.6% (active) | -12 | 95% (active) | 98% (active)
4 | COc1ccccc1C(=O)c1ccc2ccccc2c1 | -3 | 71% (active) | 47.2% | -10 | 85% (active) | 73% (active) | 0 | 83% (active) | 61.8% | -6% | 9% | -17.1% | 3 | 74% (active) | 83.6% (active) | -15 | 55% | 42.3%
5 | COc1ccc(OC)c(CC(Cl)(C#N)C#N)c1 | 33 | 99% (active) | 98.2% (active) | 48 | 100% (active) | 99.8% (active) | 48 | 99% (active) | 99.7% (active) | 20% | 99% (active) | 99% (active) | 34 | 99% (active) | 99.8% (active) | 61 | 99% (active) | 99.6% (active)
6 | CC(C)C12CCC3(CCC4C(C)(C(=O)O)CCCC4(C)C3C1)C(CN)C2 (configuration not stated) | 3 | 98% (active) | 97.3% (active) | 9 | 98% (active) | 95.5% (active) | 17 | 95% (active) | 94.9% (active) | -20% | 98% (active) | 97.8% (active) | -4 | 98% (active) | 96% (active) | 6 | 98% (active) | 93.3% (active)
7 | O=c1[nH]cnc2c1ncn2CCc1ccccc1 | 0 | -6% | -11.6% | -6 | -2% | -1.55% | -3 | -5% | -4.45% | -4% | 3% | 49.1% | 0 | 4% | 4.85% | 4 | -10% | -19.8%
8 | C=C(CN(C)C)C(=O)c1ccccc1[N+](=O)[O-] | 1 | 92% (active) | 8.5% | 10 | 96% (active) | 51.4% | 6 | 91% (active) | 74.2% (active) | 99% (active) | 91% (active) | -25.4% | 1 | 92% (active) | 71.7% (active) | 8 | 92% (active) | 66.8%
9 | N#Cc1sc2c(c1OC(=O)c1ccc(Cl)cc1)c(=O)n(-c1ccccc1)c(=S)n2-c1ccccc1 | -4 | -16% | 1.5% | 5 | -24% | 2.4% | -3 | 0% | -0.45% | 5% | 6% | 34.5% | -3 | 2% | 4.95% | -2 | 1% | -7.35%
